According to PubChem BioAssay:
Active and inactive are the calls of the source.

Legend:
[1] = E. coli DRC41 culture turbidity changes, primary screen, E. coli filamentation inducer project, strain DRC41, OD650, 48 h (AID 1152);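 note: E. coli MC1000 strain DRC41 lacking acrAB efflux pump and sulA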; conditions: E. coli DRC41 (acrAB sulA), higher = more signal, called active from +8 up or from −8 down
[2] = small-molecule binders of probe aLefty1, primary screen, biochemical, small-molecule microarray, 635/667 nm fluorescence (AID 1153); conditions: higher = more signal;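 note: score merges spot fluorescence with signal-to-noise ratio from the scanned slide images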
[3] = PSAC antagonists in infected red cells, primary screen, cell-based, P. falciparum Indochina, OD700, 1 h (AID 1154); conditions: P. falciparum Indochina infected RBC osmotic lysis, higher = more signal, called active from +8 up or from −8 down
[4] = PSAC antagonists in infected red cells, primary screen, cell-based, P. falciparum Indochina, OD700, 2 h (AID 1155);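 note: lysis reports solute entry through the parasite surface anion channel PSAC; channel blockers reduce lysis of infected cells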; conditions: P. falciparum Indochina infected erythrocytes, osmotic lysis OD700; higher = more signal, called active from +8 up or from −8 down
[5] = osmotic lysis modulators in infected erythrocytes, primary screen, PSAC antagonist project, cell-based, P. falciparum Indochina, OD700, 3 h (AID 1156); conditions: higher = more signal, called active from +8 up or from −8 down
[6] = PSAC antagonists in infected red cells, primary screen, cell-based, P. falciparum Indochina, OD700, 18 h (AID 1157); conditions: P. falciparum Indochina infected erythrocytes, osmotic lysis OD700, 18 h; higher = more signal, called active from +8 up or from −8 down
[7] = modulators of S6 phosphorylation in cells, primary screen, cell-based, A549, cytoblot, luminescence, serum-stimulated (AID 1158); conditions: A549 phospho-S6 cytoblot, 5 h, higher = more signal;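 note: serum-stimulated A549 lung adenocarcinoma cells; signal is phosphorylated S6 detected by cytoblot immunostaining with HRP secondary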
[8] = molecular target: NADPH oxidase 2 (Homo sapiens) (UniProt P04839); experiment: NOX2-dependent H2O2 signal modulators, primary screen, NOX inhibitor project, cell-based, HEK293-NOX2, PMA-stimulated, Amplex Red fluorescence (AID 1159); conditions: 45 min, higher = more signal, called active from +8 up or from −8 down; note: test concentration not given here
[9] = molecular target: NADPH oxidase 4 (Homo sapiens) (UniProt Q9NPH5); experiment: NOX4-dependent H2O2 signal modulators, primary screen, NOX inhibitor project, cell-based, HEK293-NOX4, tetracycline-induced, Amplex Red fluorescence (AID 1160); conditions: 45 min, higher = more signal, called active from +8 up or from −8 down
[10] = molecular target: NADPH oxidase 5 (Homo sapiens) (UniProt Q96PH1); experiment: NOX5-dependent H2O2 signal modulators, primary screen, NOX inhibitor project, cell-based, HEK293-NOX5, Amplex Red fluorescence (AID 1161); conditions: HEK293-NOX5, ionomycin, 45 min, higher = more signal
[11] = A549 cell viability effects, profiling panel, calcein-AM fluorescence, 48 h, basal (AID 1162); conditions: higher = more signal; note: test concentration not given here
[12] = adipocyte viability effects, profiling panel, cell-based, 3T3-L1 adipocytes, calcein-AM fluorescence, 48 h, basal (AID 1163); conditions: 3T3-L1 adipocytes viability, higher = more signal; note: test concentration not given here
[13] = HepG2 cell viability effects, profiling panel, calcein-AM fluorescence, 48 h, basal (AID 1164); conditions: higher = more signal; note: test concentration not given here
[14] = MM1S cell viability effects, profiling panel, calcein-AM fluorescence, 48 h, basal (AID 1165); conditions: higher = more signal;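 note: viability of MM1S multiple myeloma cells under basal unstimulated conditions; test concentration not given here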
[15] = basal RPMI8226 viability, no added stimulus, profiling panel, cell-based, calcein-AM fluorescence, 48 h, PK04 Diversity Set (AID 1166); conditions: RPMI8226 myeloma viability, higher = more signal;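 note: cells grown under basal conditions without added stimulus; test concentration not given here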
[16] = basal HepG2 mitochondrial membrane potential changes, profiling panel, cell-based, JC-1 fluorescence, 24 h, 100 nL compound (AID 1167); conditions: higher = more signal; note: test concentration not given here
[17] = basal 3T3-L1 adipocyte mitochondrial potential changes, profiling panel, cell-based, JC-1 fluorescence, 3T3-L1 adipocytes, 24 h, 100 nL compound (AID 1168); conditions: JC-1 mitochondrial fluorescence, higher = more signal, called active from +8 up or from −8 down; note: test concentration not given here
[18] = basal RPMI8226 mitochondrial membrane potential changes, profiling panel, cell-based, JC-1 fluorescence, 24 h, 100 nL compound (AID 1169); conditions: RPMI8226 myeloma, JC-1 mitochondrial potential fluorescence, higher = more signal; note: test concentration not given here
[19] = basal MM1S mitochondrial membrane potential changes, profiling panel, cell-based, JC-1 fluorescence, 24 h, 100 nL compound (AID 1170); conditions: higher = more signal; note: test concentration not given here
[20] = A549 lung cancer cell viability effects, profiling panel, resazurin fluorescence, 24 h, PK04 Diversity Set (AID 1171); conditions: higher = more signal, called active from +8 up or from −8 down; note: test concentration not given here

Sequence of NADPH oxidase 2 (Homo sapiens) (P04839 whole entry, looked up): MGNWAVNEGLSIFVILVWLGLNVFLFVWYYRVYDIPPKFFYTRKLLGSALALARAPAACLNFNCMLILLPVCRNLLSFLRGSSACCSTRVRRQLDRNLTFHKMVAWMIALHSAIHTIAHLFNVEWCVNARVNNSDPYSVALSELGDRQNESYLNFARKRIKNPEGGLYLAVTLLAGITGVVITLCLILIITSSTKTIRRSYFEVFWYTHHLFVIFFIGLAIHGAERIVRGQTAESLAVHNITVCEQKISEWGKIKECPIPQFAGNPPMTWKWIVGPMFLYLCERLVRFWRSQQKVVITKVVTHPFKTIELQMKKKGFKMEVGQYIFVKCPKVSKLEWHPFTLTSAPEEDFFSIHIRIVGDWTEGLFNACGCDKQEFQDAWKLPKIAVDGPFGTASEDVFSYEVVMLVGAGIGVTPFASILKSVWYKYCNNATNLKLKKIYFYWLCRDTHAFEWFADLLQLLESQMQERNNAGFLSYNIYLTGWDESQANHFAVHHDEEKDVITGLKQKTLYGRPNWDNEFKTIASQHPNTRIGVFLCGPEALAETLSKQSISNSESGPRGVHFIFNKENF
Sequence of NADPH oxidase 4 (Homo sapiens) (Q9NPH5 whole entry, looked up): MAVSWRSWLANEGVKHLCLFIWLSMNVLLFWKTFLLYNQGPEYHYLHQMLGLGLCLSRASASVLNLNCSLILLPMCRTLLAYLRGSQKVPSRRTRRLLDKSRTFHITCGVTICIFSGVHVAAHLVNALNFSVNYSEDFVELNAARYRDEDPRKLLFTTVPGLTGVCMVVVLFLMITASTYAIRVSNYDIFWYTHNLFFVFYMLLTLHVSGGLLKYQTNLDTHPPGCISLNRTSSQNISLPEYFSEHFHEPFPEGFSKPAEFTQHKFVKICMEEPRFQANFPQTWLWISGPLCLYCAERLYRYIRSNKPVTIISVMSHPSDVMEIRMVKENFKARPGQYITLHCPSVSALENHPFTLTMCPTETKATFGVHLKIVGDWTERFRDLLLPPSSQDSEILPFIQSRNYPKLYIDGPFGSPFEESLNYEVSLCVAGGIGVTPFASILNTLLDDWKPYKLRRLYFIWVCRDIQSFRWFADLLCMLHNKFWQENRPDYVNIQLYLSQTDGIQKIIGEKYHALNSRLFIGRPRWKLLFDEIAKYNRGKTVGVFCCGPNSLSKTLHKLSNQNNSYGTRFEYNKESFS
Sequence of NADPH oxidase 5 (Homo sapiens) (Q96PH1 whole entry, looked up): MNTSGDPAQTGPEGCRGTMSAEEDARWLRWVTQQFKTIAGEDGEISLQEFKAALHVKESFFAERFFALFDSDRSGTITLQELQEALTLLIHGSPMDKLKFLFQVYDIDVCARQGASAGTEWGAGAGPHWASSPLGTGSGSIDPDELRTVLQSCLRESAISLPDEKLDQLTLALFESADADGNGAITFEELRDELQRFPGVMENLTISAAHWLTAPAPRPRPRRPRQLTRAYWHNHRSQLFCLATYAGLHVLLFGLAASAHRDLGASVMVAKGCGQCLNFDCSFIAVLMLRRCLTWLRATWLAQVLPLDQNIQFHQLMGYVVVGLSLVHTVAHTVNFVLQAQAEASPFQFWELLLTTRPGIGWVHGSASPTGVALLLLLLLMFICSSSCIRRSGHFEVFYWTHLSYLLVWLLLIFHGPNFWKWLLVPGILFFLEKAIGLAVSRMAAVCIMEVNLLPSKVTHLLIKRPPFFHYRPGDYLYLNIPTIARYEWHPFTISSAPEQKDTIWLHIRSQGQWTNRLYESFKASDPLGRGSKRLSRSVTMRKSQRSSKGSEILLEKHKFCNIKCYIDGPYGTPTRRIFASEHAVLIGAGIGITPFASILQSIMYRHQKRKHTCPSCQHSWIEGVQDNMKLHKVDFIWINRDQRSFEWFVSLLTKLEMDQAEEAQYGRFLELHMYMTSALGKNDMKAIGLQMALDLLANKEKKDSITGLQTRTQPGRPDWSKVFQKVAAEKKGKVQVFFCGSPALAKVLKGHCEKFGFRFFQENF

Row | Compound | z-score [1] | composite z-score [2] | z-score [3] | z-score [4] | z-score [5] | z-score [6] | z-score [7] | z-score [8] | z-score [9] | z-score [10] | z-score [11] | z-score [12] | z-score [13] | z-score [14] | z-score [15] | z-score [16] | z-score [17] | z-score [18] | z-score [19] | z-score [20]
1 | C=CCN(Cc1ccccc1)C(=O)C(c1cccs1)N(C(=O)/C=C\C(=O)O)c1ccc(CCOCCO)cc1 (stereo not given) | 1.61 (inactive) | -0.0538 | 1.51 (inactive) | -0.707 (inactive) | 0.189 (inactive) | -1.04 (inactive) | 1.77 | -0.108 (inactive) | -0.821 (inactive) | -0.58 | 0.631 | 0.007 | 0.97 | 1.82 | 0.526 | 0.427 | 0.319 (inactive) | 0.697 | -1.06 | -0.52 (inactive)
2 | C=CCN1Cc2ccccc2[C@@H]2OC(c3ccc(OCCCO)cc3)=N[C@]2(CCS(=O)(=O)c2ccccc2)C1=O | 0.576 (inactive) | 0.415 | 27.2 (active) | 20.3 (active) | 2.26 (inactive) | 3.22 (inactive) | -0.0454 | -1.38 (inactive) | 0.827 (inactive) | 0.0284 | -0.251 | 0.771 | 0.574 | -1.12 | -0.664 | -0.187 | -0.303 (inactive) | -1.06 | -0.181 | 0.315 (inactive)
3 | O=C1N(CCS(=O)(=O)c2ccccc2)c2ccccc2[C@@H]2OC(c3ccc(OCCCO)cc3)=N[C@]12Cc1ccccc1 | 0.0442 (inactive) | -0.081 | 30.9 (active) | 24.6 (active) | 2.85 (inactive) | 6.38 (inactive) | 2.01 | -2.55 (inactive) | 0.645 (inactive) | -1.18 | 0.661 | 1.33 | 0.993 | -2.75 | -1.58 | 0.637 | 2.24 (inactive) | -0.407 | -0.989 | -2.13 (inactive)
4 | C[N+](C)(C)CCCC[C@@H]1NC(=O)[C@H]2C[C@@H](C(=O)NCCCCCCNC(=O)CS)[C@@H](c3ccc(O)cc3)N2C1=O | -0.265 (inactive) | -0.299 | 1.24 (inactive) | 0.193 (inactive) | 1.12 (inactive) | 0.0061 (inactive) | -0.409 | 0.518 (inactive) | 0.507 (inactive) | 0.936 | -0.293 | -0.267 | -0.838 | -0.414 | 0.498 | -1.66 | -0.564 (inactive) | 0.164 | -0.0762 | -0.657 (inactive)
5 | COc1ccc(-c2cc3c(c(Cc4ccccc4)n2)[Si](C(C)C)(C(C)C)OC3)cn1 | -1.28 (inactive) | -0.0099 | 2.28 (inactive) | 0.139 (inactive) | -0.709 (inactive) | 0.408 (inactive) | 0.0758 | -1.62 (inactive) | -0.121 (inactive) | -2.02 | -0.103 | -0.19 | 0.147 | -0.494 | -1.37 | -0.914 | -1.19 (inactive) | -0.346 | 0.488 | 2.17 (inactive)
6 | CC(C)Cc1ccc(CN2CC[C@@H](N)C2)cc1 | -3.85 (inactive) | -0.0969 | 0.483 (inactive) | 0.933 (inactive) | -0.285 (inactive) | 0.525 (inactive) | 0.412 | -0.0323 (inactive) | -0.535 (inactive) | -1.29 | -0.336 | 0.202 | -0.375 | -3.15 | -1.65 | 2.5 | -0.559 (inactive) | -0.502 | -2.86 | 3.36 (inactive)
7 | NCCCCCNC(=O)[C@H]1C[C@H]2C(=O)N[C@@H](Cc3ccccc3)C(=O)N2[C@H]1c1cccc(OCCO)c1 | 0.545 (inactive) | 1.17 | 3.99 (inactive) | 0.812 (inactive) | -0.685 (inactive) | 0.325 (inactive) | -0.136 | 1.38 (inactive) | 0.875 (inactive) | 0.434 | 1.15 | -0.14 | 1.19 | 0.079 | 0.226 | 0.96 | -0.67 (inactive) | -0.288 | 0.948 | 1.35 (inactive)
8 | COC(=O)C(CC#Cc1ccc2c(c1)[C@]1(C(=O)N2)[C@H](c2ccccc2OCCO)N2[C@H](c3ccccc3)[C@H](c3ccccc3)OC(=O)[C@H]2[C@@H]1C(N)=O)C(=O)OC | 0.793 (inactive) | 1.81 | 7.57 (inactive) | 2.02 (inactive) | 1.44 (inactive) | 1.2 (inactive) | -0.0528 | 2.12 (inactive) | 0.696 (inactive) | 1.51 | -0.387 | 0.395 | -4.39 | -3.38 | -4.56 | -2.46 | 3.28 (inactive) | -1.18 | -2.09 | -1.01 (inactive)
9 | Cc1ccc([C@H]2C(C(=O)O)=CCN2S(=O)(=O)c2ccc(C)cc2)cc1 | -0.813 (inactive) | -0.0308 | 1.48 (inactive) | 0.495 (inactive) | 0.164 (inactive) | 0.291 (inactive) | -0.579 | 0.441 (inactive) | -0.84 (inactive) | -1.62 | -0.261 | -0.456 | -0.577 | -0.458 | -0.922 | -1.39 | -0.521 (inactive) | 0.284 | -0.0534 | -0.29 (inactive)
